Results on 17 targets are retold here after the supplement of paper PMC10849652.

The full data set covers some 7,900 targets. This sample favours those with a hit. About 0.6% of all pairs of compound and target were hits. Unmarked numbers belong to inactive results.

Common to all, as to experiment: log2 fold change, soluble protein after heating vs DMSO (PISA); higher = thermal stabilisation; K562 cells, 10 uM, 30 min; active = over 0.2 and 3.5 SD of the protein, either way, in both replicates (recomputed)
Compound in assay [1]: NC(=O)Nc1cc(-c2cccc(F)c2)sc1C(=O)N[C@H]1CCCNC1
The method in brief:
(§1)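 K562 cells (2×10^6 cells/mL) were treated with 10 μM compound for 30 min, and aliquots were heated for 3 min over 48°C-58°C. Pooled aliquots were extracted in PBS with 0.5% NP-40 at 4°C, and the supernatant after 21,000xg for 90 min was measured by TMTpro 16plex LC-MS/MS with channel sums equalised. Reported thermal stability, relative to control samples and from duplicates, is a log2 fold change.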

Compound in assay [2]: NC1(c2ccc(-c3nc4ccn5c(=O)[nH]nc5c4cc3-c3ccccc3)cc2)CCC1
The method in brief:
as §1

Compound in assay [3]: Nc1ccccc1NC(=O)c1ccc(CNC(=O)OCc2cccnc2)cc1 [entinostat]
In a few lines:
as §1

Compound in assay [4]: O=C(CCCCCCC(=O)Nc1ccccc1)NO [vorinostat]
In a few lines:
as §1

Compound in assay [5]: O=C(CCCCCCNC(=O)c1cnc(N(c2ccccc2)c2ccccc2Cl)nc1)NO [citarinostat]
The method in brief:
as §1

Compound in assay [6]: O=C(O)c1ccc2c(c1)nc(Nc1cccc(Cl)c1)c1ccncc12 [silmitasertib]
The method in brief: as §1

Compound in assay [7]: c1cc(OCCN2CCCCC2)cc(-c2n[nH]c3ccc(-c4nnc[nH]4)cc23)c1
In a few lines: as §1

Compound in assay [8]: c1cn2cc(-c3ccc4cn[nH]c4c3)nc(Nc3ccc(N4CCOCC4)cc3)c2n1 [entospletinib]
The method in brief:
as §1

Compound in assay [9]: NCC(=O)Nc1ccc(-n2nc(C(F)(F)F)cc2-c2ccc3c(ccc4ccccc43)c2)cc1
In a few lines: as §1

Compound in assay [10]: O=C1NC(=O)C(c2cnc3ccccn23)=C1c1cn2c3c(cc(F)cc13)CN(C(=O)N1CCCCC1)CC2
The method in brief:
as §1

Compound in assay [11]: NC(=O)c1cnc(N[C@@H]2CCCC[C@@H]2N)nc1Nc1cccc(-n2nccn2)c1
In a few lines:
as §1

UniProt Q04446, sequence (Q04446 whole entry, looked up): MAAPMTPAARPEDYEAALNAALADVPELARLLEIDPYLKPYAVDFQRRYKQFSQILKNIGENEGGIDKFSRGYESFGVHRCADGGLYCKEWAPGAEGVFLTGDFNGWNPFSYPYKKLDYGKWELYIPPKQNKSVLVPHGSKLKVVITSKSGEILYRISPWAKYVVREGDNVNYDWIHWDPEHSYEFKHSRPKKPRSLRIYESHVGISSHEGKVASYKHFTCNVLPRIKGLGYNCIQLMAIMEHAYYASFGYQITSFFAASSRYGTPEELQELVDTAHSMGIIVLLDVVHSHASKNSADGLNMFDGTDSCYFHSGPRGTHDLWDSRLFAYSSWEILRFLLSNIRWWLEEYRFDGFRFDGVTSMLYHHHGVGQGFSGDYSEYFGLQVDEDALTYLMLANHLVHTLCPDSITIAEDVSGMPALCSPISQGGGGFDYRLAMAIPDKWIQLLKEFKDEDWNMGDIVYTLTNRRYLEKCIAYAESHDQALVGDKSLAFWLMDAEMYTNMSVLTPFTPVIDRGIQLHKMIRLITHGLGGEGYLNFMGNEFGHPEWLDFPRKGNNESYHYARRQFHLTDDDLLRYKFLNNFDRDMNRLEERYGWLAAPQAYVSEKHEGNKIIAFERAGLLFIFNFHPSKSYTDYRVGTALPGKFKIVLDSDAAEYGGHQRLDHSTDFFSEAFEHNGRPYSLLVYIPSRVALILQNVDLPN
UniProt Q01628, sequence (Q01628 whole entry, looked up): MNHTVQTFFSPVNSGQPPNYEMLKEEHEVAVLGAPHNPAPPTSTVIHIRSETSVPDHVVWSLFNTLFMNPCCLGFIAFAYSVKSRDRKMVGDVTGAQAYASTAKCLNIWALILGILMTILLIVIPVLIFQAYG
UniProt A6NDN3, sequence (A6NDN3 whole entry, looked up): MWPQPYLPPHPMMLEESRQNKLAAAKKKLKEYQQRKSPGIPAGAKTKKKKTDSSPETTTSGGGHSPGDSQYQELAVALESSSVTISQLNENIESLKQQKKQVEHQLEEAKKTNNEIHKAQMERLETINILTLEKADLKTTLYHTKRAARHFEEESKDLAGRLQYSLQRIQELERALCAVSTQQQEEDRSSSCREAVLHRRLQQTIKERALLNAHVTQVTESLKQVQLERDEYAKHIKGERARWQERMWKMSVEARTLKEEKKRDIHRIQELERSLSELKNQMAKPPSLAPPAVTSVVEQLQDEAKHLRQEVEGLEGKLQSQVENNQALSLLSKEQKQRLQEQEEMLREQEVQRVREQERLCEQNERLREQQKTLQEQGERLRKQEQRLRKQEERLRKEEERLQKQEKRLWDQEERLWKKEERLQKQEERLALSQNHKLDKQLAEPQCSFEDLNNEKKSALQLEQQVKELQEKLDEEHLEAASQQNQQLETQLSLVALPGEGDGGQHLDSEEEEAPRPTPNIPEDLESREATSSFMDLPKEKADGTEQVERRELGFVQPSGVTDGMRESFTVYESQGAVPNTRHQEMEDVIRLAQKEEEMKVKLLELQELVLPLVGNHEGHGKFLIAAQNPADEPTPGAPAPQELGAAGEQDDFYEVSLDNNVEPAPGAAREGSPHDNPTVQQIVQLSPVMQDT
UniProt P54652, sequence (P54652 whole entry, looked up): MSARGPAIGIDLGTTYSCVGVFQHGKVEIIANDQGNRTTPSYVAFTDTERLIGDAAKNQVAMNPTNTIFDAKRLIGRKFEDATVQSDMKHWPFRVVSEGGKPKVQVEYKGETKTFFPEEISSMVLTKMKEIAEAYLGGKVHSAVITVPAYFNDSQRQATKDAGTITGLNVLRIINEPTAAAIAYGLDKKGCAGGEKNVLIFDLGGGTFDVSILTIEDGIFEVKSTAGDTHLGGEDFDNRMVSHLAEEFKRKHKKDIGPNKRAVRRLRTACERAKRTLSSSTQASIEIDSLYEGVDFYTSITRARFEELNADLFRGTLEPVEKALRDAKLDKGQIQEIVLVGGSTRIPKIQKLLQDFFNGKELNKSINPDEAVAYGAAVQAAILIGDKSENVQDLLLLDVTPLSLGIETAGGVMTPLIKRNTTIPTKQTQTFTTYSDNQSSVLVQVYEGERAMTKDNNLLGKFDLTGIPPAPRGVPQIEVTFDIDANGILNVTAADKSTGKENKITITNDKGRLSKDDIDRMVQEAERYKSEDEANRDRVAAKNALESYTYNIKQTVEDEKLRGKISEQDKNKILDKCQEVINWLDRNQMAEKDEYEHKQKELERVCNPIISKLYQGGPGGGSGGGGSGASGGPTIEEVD
UniProt Q53T59, sequence (Q53T59 whole entry, looked up): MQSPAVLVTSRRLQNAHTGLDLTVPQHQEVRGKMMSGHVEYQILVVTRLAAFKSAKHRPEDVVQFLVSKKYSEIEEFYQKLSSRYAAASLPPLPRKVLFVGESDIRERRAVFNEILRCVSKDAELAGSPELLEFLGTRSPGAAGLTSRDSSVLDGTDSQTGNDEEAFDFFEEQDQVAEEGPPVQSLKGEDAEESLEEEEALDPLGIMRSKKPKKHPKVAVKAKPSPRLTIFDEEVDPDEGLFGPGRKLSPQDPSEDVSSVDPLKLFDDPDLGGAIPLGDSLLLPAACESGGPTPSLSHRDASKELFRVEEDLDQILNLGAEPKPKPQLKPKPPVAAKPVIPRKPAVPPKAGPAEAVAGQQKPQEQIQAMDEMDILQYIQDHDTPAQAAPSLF
UniProt Q14956, sequence (Q14956 whole entry, looked up): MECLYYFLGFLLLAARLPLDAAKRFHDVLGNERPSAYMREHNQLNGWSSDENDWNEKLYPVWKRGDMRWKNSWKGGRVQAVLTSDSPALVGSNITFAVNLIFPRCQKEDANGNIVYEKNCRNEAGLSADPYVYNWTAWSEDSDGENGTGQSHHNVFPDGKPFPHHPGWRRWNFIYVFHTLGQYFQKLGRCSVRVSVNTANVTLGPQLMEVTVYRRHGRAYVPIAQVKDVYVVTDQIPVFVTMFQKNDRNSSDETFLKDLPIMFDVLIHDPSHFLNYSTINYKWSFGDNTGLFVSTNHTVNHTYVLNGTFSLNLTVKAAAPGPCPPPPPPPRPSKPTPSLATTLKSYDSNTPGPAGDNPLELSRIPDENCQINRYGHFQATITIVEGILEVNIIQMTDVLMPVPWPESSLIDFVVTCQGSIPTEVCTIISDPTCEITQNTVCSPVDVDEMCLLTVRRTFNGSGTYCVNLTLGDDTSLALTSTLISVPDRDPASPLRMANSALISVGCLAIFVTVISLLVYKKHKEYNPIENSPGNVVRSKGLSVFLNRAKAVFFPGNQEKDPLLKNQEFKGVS
UniProt Q53R41, sequence (Q53R41 whole entry, looked up): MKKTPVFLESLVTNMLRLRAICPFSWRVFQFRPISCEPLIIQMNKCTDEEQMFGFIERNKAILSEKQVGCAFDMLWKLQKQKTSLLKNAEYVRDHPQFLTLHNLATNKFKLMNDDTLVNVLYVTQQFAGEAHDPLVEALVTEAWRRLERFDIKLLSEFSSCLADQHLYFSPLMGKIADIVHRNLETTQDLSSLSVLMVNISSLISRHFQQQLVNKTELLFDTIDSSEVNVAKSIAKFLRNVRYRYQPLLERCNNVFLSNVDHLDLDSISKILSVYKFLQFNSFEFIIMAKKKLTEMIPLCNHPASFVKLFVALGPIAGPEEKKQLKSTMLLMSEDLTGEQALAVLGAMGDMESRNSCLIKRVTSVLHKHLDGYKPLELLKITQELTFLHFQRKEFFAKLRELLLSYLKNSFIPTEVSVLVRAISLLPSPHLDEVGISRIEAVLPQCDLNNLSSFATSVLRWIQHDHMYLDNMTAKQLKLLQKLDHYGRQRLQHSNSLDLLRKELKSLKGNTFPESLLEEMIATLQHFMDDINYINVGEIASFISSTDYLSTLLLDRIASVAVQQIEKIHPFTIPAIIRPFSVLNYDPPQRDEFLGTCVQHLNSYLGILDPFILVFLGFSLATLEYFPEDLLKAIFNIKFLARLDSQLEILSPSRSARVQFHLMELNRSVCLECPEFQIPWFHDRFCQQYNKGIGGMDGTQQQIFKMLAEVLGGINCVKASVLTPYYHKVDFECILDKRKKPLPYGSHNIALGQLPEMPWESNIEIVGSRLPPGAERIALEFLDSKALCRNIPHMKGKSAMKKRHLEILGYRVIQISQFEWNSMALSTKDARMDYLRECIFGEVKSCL
UniProt Q9NZC3, sequence (Q9NZC3 whole entry, looked up): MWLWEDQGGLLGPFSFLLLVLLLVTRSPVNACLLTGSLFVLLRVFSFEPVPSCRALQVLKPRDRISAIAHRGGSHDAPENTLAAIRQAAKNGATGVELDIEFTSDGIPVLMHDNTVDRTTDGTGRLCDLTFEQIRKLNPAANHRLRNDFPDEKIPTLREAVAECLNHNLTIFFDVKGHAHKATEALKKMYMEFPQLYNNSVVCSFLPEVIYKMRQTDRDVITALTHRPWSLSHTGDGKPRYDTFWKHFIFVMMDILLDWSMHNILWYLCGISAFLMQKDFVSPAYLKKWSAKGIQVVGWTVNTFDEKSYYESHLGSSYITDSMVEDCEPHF
UniProt P30711, sequence (P30711 whole entry, looked up): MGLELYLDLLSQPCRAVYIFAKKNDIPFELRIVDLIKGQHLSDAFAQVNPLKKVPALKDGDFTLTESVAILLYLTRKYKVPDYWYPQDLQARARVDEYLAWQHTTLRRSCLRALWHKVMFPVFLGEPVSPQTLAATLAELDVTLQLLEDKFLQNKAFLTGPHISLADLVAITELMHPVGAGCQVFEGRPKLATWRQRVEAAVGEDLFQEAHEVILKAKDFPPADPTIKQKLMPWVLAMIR

Turning to FMR1 (UniProt Q06787), the log2 fold change was 0.086 in assay [1]; 0.836 (active) in assay [2]; -0.106 in assay [3]; -0.137 in [4]; 0.101 in assay [5]; 0.058 in assay [6]. In addition, the log2 fold change in assay [7] was -0.146; in assay [8] it was 0.01.

Consider FAT2 (UniProt Q9NYQ8), for which the log2 fold change was -0.334 in assay [2]; -0.134 in assay [9]; 0.068 in assay [4]; -0.045 in assay [5]; -0.063 in assay [6]; -0.06 in [10]. Further, the log2 fold change in assay [7] is -0.06; in [8], 0.119.

In the case of HNRNPUL1 (UniProt M0R247), the log2 fold change was -0.056 in assay [1]; -0.629 in [11]; -0.352 in assay [3]; -0.227 in assay [5]; -0.014 in assay [7]; -0.056 in assay [8].

For HSPA2 (UniProt P54652), the log2 fold change was -0.015 in [1]; 0.076 in assay [11]; -0.071 in assay [2]; -0.039 in [3]; 0.006 in assay [6].

GSTT1 (UniProt P30711): the log2 fold change in [11] was 0.012; in assay [2], 0.03; in assay [9], 0.08; in assay [4] it was -0.022; in assay [5], -0.018; in assay [6] it was -0.074. Moreover, the values for the log2 fold change in [10], in assay [7] and in assay [8] were 0.019, -0.012 and 0.013, respectively.

On to GOLGA6B (UniProt A6NDN3), for which the log2 fold change in [1] is 0.048; in [2] it was -0.054; in [9] it was 0.001; in assay [3], 0.007; in assay [4], 0.114; in [6], 0.022. The log2 fold change in assay [10] was 0.051.

Regarding GSE1 (UniProt Q14687), the log2 fold change in assay [9] was -0.044.

In the case of FASTKD1 (UniProt Q53R41), the log2 fold change in assay [1] was 0.046; in assay [11], -0.014; in [9], 0.033; in assay [3], -0.019; in [4], 0.018; in assay [5] it was -0.055. For the same target, the results for the log2 fold change in assay [10], in assay [7] and in assay [8] were -0.12, 0.046 and -0.11, respectively.

As for GDE1 (UniProt Q9NZC3), the log2 fold change in assay [1] is -0.001; in [11] it was 0.058; in assay [2], 0.094; in assay [9], -0.01; in assay [3], -0.065; in assay [5], 0.024. Also, the log2 fold change in assay [6] was -0.086; in assay [10], -0.008; in assay [7], 0.032; in assay [8], 0.

For GBE1 (UniProt Q04446), the log2 fold change was -0.11 in assay [11]; -0.214 in [2]; -0.07 in assay [9]; 0.09 in [5]; 0.031 in assay [6]; -0.049 in assay [10]. In addition, the log2 fold change is -0.057 in assay [7] and 0.039 in [8].

Consider HDAC2 (UniProt Q92769), for which the log2 fold change in assay [1] was -0.01; in assay [11], -0.037; in [2], -0.013; in assay [9] it was -0.039; in assay [5], 1.04 (active); in [6], 0.04. Further, the log2 fold change in assay [10] is -0.021; in [7], -0.041; in [8], 0.

For the target GPNMB (UniProt Q14956), the log2 fold change in [5] was -0.125; in assay [10], -0.015; in assay [7] it was 0.727; in [8] it was 0.

For IFITM3 (UniProt Q01628), the log2 fold change is -0.074 in assay [1]; 0.1 in [11]; -0.089 in assay [2]; 0.14 in assay [9]; 0.008 in assay [3]; 0.232 in assay [5]. The log2 fold change in assay [6] was -0.111; in assay [10], 0.072; in assay [7], -0.164; in [8], 0.034.

With GREB1 (UniProt Q4ZG55), the log2 fold change in assay [1] was 0.029; in assay [11], -0.103; in [9], -0.002; in [3], 0.012; in [10], 0.036.

For HEATR3 (UniProt Q7Z4Q2), the log2 fold change in [1] was 0; in [2], -0.248; in [9] it was -0.103; in [3] it was 0.052; in assay [4], -0.017; in assay [5], 0.075. The log2 fold change in assay [6] is 0.02; in assay [10] it was -0.051; in [7], 0.047; in assay [8], 0.

For HS1BP3 (UniProt Q53T59), the log2 fold change in assay [1] is -0.059; in [11], -0.075; in assay [9], 0.027; in assay [3] it was -0.05; in assay [5] it was 0.115; in assay [10], -0.016. Moreover, the figures for the log2 fold change in assay [7] and in [8] were 0.108 and -0.126, respectively.

Regarding FGG (UniProt P02679), the log2 fold change in assay [4] was -0.001.
